Results taken from PubChem BioAssay AID2156 (Johns Hopkins Ion Channel Center, 2009).
Out of some 310,000 compounds screened, about 3,400 (1.1%) were called active. Many of the other results were omitted from the sample, so actives are more common in it than they were. Values without a mark were called inactive.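 The calls were made as follows: active = fluorescence ratio B-score at most minus 3 library SDs, with starting brightness B-score within 2 library SDs (cut at about -5.5 in these data); inactive = the rest, inconclusive results apart.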

Biological target: Potassium voltage-gated channel subfamily KQT member 2 (Rattus norvegicus) (UniProt O88943)
Assay: rat KCNQ2 potassium channel inhibitors, primary screen, cell-based, CHO-K1, FluxOR thallium flux, B-score (AID 2156)
Conditions: 20 min, at 10 µM; stronger effect = lower value

Sequence of Potassium voltage-gated channel subfamily KQT member 2 (Rattus norvegicus) (O88943 whole entry, looked up): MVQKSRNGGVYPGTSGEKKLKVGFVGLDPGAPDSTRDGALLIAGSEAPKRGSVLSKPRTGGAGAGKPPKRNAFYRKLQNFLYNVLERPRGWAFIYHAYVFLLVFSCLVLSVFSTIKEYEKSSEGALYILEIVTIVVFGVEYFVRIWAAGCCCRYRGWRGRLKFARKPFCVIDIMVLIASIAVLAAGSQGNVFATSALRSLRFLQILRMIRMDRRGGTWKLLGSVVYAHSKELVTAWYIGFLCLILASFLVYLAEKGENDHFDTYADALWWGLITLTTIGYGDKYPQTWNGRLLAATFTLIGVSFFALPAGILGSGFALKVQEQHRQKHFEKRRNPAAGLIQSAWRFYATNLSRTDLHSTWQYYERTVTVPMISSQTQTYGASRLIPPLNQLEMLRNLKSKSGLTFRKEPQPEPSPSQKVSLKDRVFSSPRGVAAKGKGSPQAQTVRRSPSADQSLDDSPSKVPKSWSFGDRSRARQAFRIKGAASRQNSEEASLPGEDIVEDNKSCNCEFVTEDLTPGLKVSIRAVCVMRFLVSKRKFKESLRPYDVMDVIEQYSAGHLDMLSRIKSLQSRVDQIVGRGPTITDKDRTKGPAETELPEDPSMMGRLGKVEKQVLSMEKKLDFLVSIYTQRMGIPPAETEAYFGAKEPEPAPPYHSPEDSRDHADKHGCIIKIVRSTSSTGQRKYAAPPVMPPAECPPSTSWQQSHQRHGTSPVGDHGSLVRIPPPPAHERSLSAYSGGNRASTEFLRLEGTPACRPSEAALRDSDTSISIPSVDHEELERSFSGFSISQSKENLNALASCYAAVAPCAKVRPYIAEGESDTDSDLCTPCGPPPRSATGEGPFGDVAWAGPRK

SMILES	B-score
Cc1ccnc(NC(=O)CCC(=O)N(CC(=O)NCc2ccccc2)Cc2ccco2)c1	-0.05
CCOC(=O)C1CCc2nc3ccccc3c(=O)n21 (stereo not given)	inactive
CCc1noc(C)c1C(=O)N1CCCSC1=Nc1ccccc1OC	inactive
CC(C)(C)n1nnnc1C(c1ccc(Cl)cc1)N1CCSCC1 (stereo not given)	inactive
CCc1ccc(-c2cc(C(=O)NCc3ccco3)c3ccccc3n2)s1	-7.07 (active)
O=C(COc1ccccc1Cl)Nc1ccccc1C(=O)NC1CC1	inactive
CC(Oc1ccc(F)cc1)C(=O)Nc1ccccc1C(=O)NC1CC1 (stereo not given)	-1.68
COc1ccc(C(CNC(=O)c2ccc(NS(=O)(=O)c3ccc(F)c(C)c3)cc2)N(C)C)cc1 (stereo not given)	inactive
O=C(NC1CCCCC1)C1c2ccccc2C(=O)N1Cc1ccco1 (stereo not given)	inactive
COc1cccc(NC(=O)CN(C)C(=O)CSCc2nc3scc(-c4cccs4)c3c(=O)[nH]2)c1	inactive
COc1ccc(C(=O)OCC(=O)Nc2ccc3[nH]c(=O)[nH]c3c2)c(OC)c1OC	-0.64
CCC[C@@H]1C[C@@]1(CCC)[C@@H](NC(=O)c1ccccc1)c1ccc(C(=O)OC)cc1	-5.11
O=C(COc1coc(CN2CCN(c3ccccc3)CC2)cc1=O)N1CCc2ccccc21	inactive
CCc1ccc2c(c1)C(c1ccc([N+](=O)[O-])cc1)=NNC(c1ccccc1)=N2	-0.01
Cc1ccc(C(=O)CSc2ccccc2C(=O)O)cc1	inactive
CC(C)n1c(COc2ccccc2)nc2ccccc21	-0.24
O=C(N/N=C/c1cc(Cl)cc([N+](=O)[O-])c1O)C(O)(c1ccccc1)c1ccccc1	-0.18
CC[C@@]12C(=O)N(c3ccccc3)C(=O)N1[C@H](c1ccc(Br)cc1)[C@@H]1C(=O)N(C(C)(C)C)C(=O)[C@@H]12	inactive
COC(=O)[C@@]12CCCN1[C@H](c1ccc(-c3ccc(F)cc3)c(OC)c1)[C@H]1C(=O)N(C)C(=O)[C@H]12	inactive
CCOc1ccc2c(c1)C(c1ccc(C)cc1)=NNC(c1ccc(C)cc1)=N2	-1.45
O=[N+]([O-])c1cccc(Nc2c3ccccc3nc3ccccc23)c1	-5.7 (active)
CCOC(=O)c1cnc2nc(SCc3ccccc3Cl)[nH]n2c1=O	-0.81
CCS(=O)(=O)c1cc([N+](=O)[O-])c(Sc2ccccc2N)s1	inactive

SMILES	B-score
CCN1C(=O)[C@@H]2[C@@H](c3ccc(-c4ccc(OC)cc4)c(OC)c3)N3CCC[C@@]3(C(=O)OC)[C@@H]2C1=O	inactive
CC1=CC(C)(C)Nc2ccc(OC(=O)C(Cc3ccccc3)N3C(=O)C4CCCCC4C3=O)cc21 (stereo not given)	-7.42 (active)
COc1ccc(NC(=O)CN(C)C(=O)CC2CCCCC2)cc1	-0.05
COc1cc(NC(=O)CSC(=S)N2CCCC2)c(OC)cc1Cl	inactive
O=C(CCN1C(=O)C2CCCCC2C1=O)Nc1ccc(OC(F)F)cc1 (stereo not given)	-1.21
CCN(CC)S(=O)(=O)c1ccc(N2CCOCC2)c(NC(=O)C2COc3ccccc3O2)c1 (stereo not given)	-6.56 (active)
Cc1cc(C)n2nc(C(=O)OC(C)C(=O)c3cc(C)c(C)cc3C)nc2n1 (stereo not given)	inactive
CCOC(=O)c1c(NC(=O)CCC(=O)NCc2ccco2)sc2c1CCCC2	inactive
COc1cccc(COc2ccc(N(C)S(=O)(=O)c3ccccc3)cc2)c1	-8.25 (active)
Cc1ccc(S(=O)(=O)NNC(=S)NC(C)(C)C)cc1	-0.78
COc1cc(OC)cc(C(=O)NNC(=O)CNC(=O)c2ccc(Br)o2)c1	-1.49
COc1ccc(C2CC(c3cccs3)=NN2C(=O)CCC(=O)O)cc1OC (stereo not given)	inactive
CC(C)n1c(NCc2c[nH]c3ccccc23)nc2ccccc21	-8.14 (active)
Cc1ccc(O)c(CNc2nc3ccccc3n2C)c1	inactive
Cc1ccc(-c2cnc(NC(=O)CCC(=O)N(C)Cc3ccccc3)n2C)cc1	-7.93 (active)
COC(=O)c1ccc(N2CCOCC2)c(NC(=O)c2ccc(Br)o2)c1	inactive
CCOc1cc(N2CCOCC2)c(OCC)cc1NC(=O)COc1cccc2cccnc12	-3.14
O=C(CCC1CCCCC1)Nc1cc(C(F)(F)F)ccc1N1CCOCC1	-0.87
O=C(CN1C(=O)c2ccccc2C1=O)NCc1ccc(C(=O)O)cc1	-0.02
CCCOC1CCCN(C(=O)c2cc(COc3cncc(Cl)c3)on2)C1 (stereo not given)	-8.22 (active)
Cc1ccc2cc(CCNC(=O)c3c(-c4ccccc4Cl)noc3C)c(=O)[nH]c2c1	-1.13
O=C(Cc1ccccc1)n1nc(-c2ccccc2)nc1NCc1ccco1	-5.57 (active)
CC1(C)C=Cc2c(ccc3c2OC[C@@H](c2ccc(O)cc2O)C3)O1	-5.7 (active)

SMILES	B-score
O=C(CN1CCN(C2CCCCC2)CC1)Nc1ccccc1N1CCCCC1	inactive
CC1CCN(C(=O)COC(=O)c2cc(S(=O)(=O)N3CCOCC3)ccc2Cl)CC1	inactive
CCCN(CC(=O)Nc1ccccc1OC)C(=O)CCC(=O)c1ccc(F)cc1	-1.98
Cc1ccc(S(=O)(=O)N2CCOCC2)cc1C(=O)NCc1ccc(F)cc1	inactive
Cc1ccccc1C(=O)Nc1ccccc1Sc1ccccc1	-8.36 (active)
Fc1cccc(Cl)c1CSc1ccc(-c2ccco2)nn1	-0.68
N#CCCN(C(=O)COC(=O)c1ccc(S(=O)(=O)N2CCCCCC2)cc1)c1ccccc1	inactive
COC(=O)C1=C(C)N(C(C)c2ccccc2)C(=O)/C1=C\c1ccco1 (stereo not given)	-8.53 (active)
O=C1c2oc3ccccc3c(=O)c2C(c2cccc(O)c2)N1c1ccccn1 (stereo not given)	-0.06
COc1cc(C(=O)N(C)Cc2cccc(OC)c2OC)ccc1OCC(=O)Nc1cccc(C(F)(F)F)c1	-4.11
CC(C)(C)[C@H]1C=C(C(=O)NCc2ccccc2)O[C@@H](OCc2ccc(CO)cc2)C1	-1.3
CC(Oc1ccc(Br)cc1)C(=O)NCC(c1ccco1)N1CCCCC1 (stereo not given)	-2.11
COc1ccc(S(=O)(=O)N2CCOC23CCN(S(=O)(=O)c2ccc([N+](=O)[O-])cc2)CC3)cc1	-0.03
Cc1ccc(C(=O)c2c(NC(=O)c3ccccc3)sc(C)c2C)cc1	-7.48 (active)
CC1(C)O[C@@H]2CC3C4C[C@H](F)C5=CC(=O)C=CC5(C)C4C(O)CC3(C)[C@]2(C(=O)CO)O1 (stereo not given in full)	inactive
CC(=O)N1CCN(C(=O)c2cc(-c3ccc(C)o3)nc3ccccc23)CC1	inactive
COc1ccc(NC(=O)c2cc(-c3cc(OC)c(OC)c(OC)c3)nc3ccccc23)c(OC)c1	-5.97 (active)
Cc1ccc(CN2CCN(c3ccccc3Cl)CC2)o1	-0.4
COc1ccc(C(=O)N(Cc2ccccc2)c2ccc(C)cc2)cc1S(=O)(=O)N1CCOCC1	-0.58
O=C(C1=C[C@H](c2ccc(C(F)(F)F)cc2)C[C@H](OCc2ccc(CO)cc2)O1)N1CCN(Cc2ccccc2)CC1	-2.67
Cn1cccc1C(=O)NNC(=O)COc1ccc(Br)cc1	-0.05
COc1ccccc1CCC(=O)NNC(=O)c1ccncc1	-1.15
COc1cccc(-c2cc3nc4c(c(N5CCC6(CC5)OCCO6)n3n2)CCCC4)c1	-5.95 (active)

SMILES	B-score
CC1=C(C(=O)Nc2ccccc2)C(c2cccs2)C(C#N)=C(SCC#N)N1 (stereo not given)	-6.59 (active)
CC1CN(c2nc(Nc3ccccc3)nc(N)c2[N+](=O)[O-])CC(C)O1 (stereo not given)	-0.73
CCOc1ccc(NC(=O)CN(C)C(=O)c2c(C)noc2C)cc1OCC	-0.82
COc1ccc(C(=O)CN2C(=O)NC3(CCc4ccccc43)C2=O)c(OC)c1 (stereo not given)	inactive
COC(=O)c1sccc1NC(=O)c1cc(OC)c(OC)c(OC)c1	inactive
C=CCCN(Cc1ccccc1)S(=O)(=O)c1ccccc1Br	inactive
COc1ccccc1NC(=O)C(C)OC(=O)c1ccc(-n2cnnn2)cc1 (stereo not given)	inactive
CCN(CC)CCn1c2c(c(SCC(=O)Nc3nc4ccccc4s3)nc1=O)CCCC2	-0.49
Cc1cccc(C)c1NC(=O)CNC(=O)c1c(C)nn(-c2ccccc2)c1C	-1.69
COc1ccc(OC)c(/C(C)=N\NC(=O)c2cc3cc(Cl)ccc3n2C)c1	-8.07 (active)
COc1ccccc1C(=O)Nc1ccc(Nc2ccccc2)cc1	inactive
O=C(CSc1nc2ccccc2o1)N1c2ccccc2Sc2ccc(Cl)cc21	-3.87
CC(=O)n1cc([C@H]2C=C(C(=O)N3CCOCC3)O[C@@H](OCc3ccc(CO)cc3)C2)c2ccccc21	-4.18
CC(=O)N1CCN(C(=O)c2cc(-c3ccc(Cl)s3)nc3ccccc23)CC1	inactive
O=C1[C@H]2[C@@H](c3ccc(F)cc3)N3C(=O)N(c4ccc(C(F)(F)F)cc4)C(=O)[C@@]3(Cc3ccccc3)[C@H]2C(=O)N1C1CCCCC1	-0.02
COc1ccc(Cl)cc1NS(=O)(=O)c1cccc(C(=O)NC2CCC(O)CC2)c1 (stereo not given)	inactive
COc1ccc(C2=NOC(Cn3nc(C(=O)NCc4ccc5c(c4)OCO5)cc3-c3ccccc3)C2)cc1 (stereo not given)	-2.37
CN(CC(=O)Nc1ccccc1Cl)C(=O)c1ccccc1SCC(=O)N1CCCC1	-0.59
CCN(CC)CCOc1ccc2c(c1)C(=NNC(=O)c1ccccn1)c1cc(OCCN(CC)CC)ccc1-2	-7.1 (active)
CCOC(=O)c1sc(=NC(=O)c2ccc(Br)cc2)n(C)c1C	inactive
CCN(CC)c1ccc(S(=O)(=O)N2CCCCC2)cc1NC(=O)C1=COCCO1	-0.93
